# Measured values reported in PubChem BioAssay (NCATS).
# Inconclusive results are not listed. A call without a number means that no potency is given here. Active and inactive are the calls of the source. Calls follow the shape of the dose curve; as a rule, active = well fitted inhibition curve with a large enough effect; inconclusive = small, poorly fitted or top-dose-only effect; inactive = flat fitted curve, though single readings scatter.
# Target: Calcium and integrin-binding protein 1 (Homo sapiens) (UniProt Q99828)
# Sequence (Q99828 whole entry, looked up): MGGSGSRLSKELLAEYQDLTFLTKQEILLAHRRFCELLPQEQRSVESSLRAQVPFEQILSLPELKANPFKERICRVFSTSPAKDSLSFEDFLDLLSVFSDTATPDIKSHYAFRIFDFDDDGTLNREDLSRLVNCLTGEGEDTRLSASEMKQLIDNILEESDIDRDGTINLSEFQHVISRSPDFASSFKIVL
# Assay: Primary qHTS for Identification of Calcium Integrin Binding Protein 1 (CIB1) Competitor (AID 1508620);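 also: GST tagged CIB1 binding a fluorescein labelled alphaIIb integrin peptide tracer; top concentration of the series differs between compounds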
# Details: CIB1-GST / FITC-alphaIIb peptide fluorescence polarization; series mostly up to 114 µM
# In short: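 CIB1-GST (1 uM final) and compound incubated 15 min at room temperature before adding FITC-alphaIIb peptide tracer (100 nM final). Competition for binding read by fluorescence polarization (ex 480, em 540) after another 15 min at room temperature.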
row,Compound,Potency
1,Cc1cc(NC(=O)Nc2nnc(-c3cccnc3)s2)ccc1Cl,inactive
2,C[C@@H]1CN(S(=O)(=O)c2ccc3c(c2)OCCO3)CCN1S(=O)(=O)c1c(F)cccc1F,inactive
3,Cc1nc2ccccn2c1C(O)(c1ccccc1)c1ccccc1,inactive
4,N#Cc1ccc(S(=O)(=O)N2CCN(S(=O)(=O)c3ccc4c(c3)OCCO4)CC2)cc1,inactive
5,CCC(=O)NC(c1cccs1)c1cc([N+](=O)[O-])c2cccnc2c1OC (stereo not given),inactive
6,COc1ccc(C2=Nn3c(nnc3-c3ccccc3F)SC2)cc1OC1CCOC1 (stereo not given),inactive
7,COc1ccc2ncnc(NCc3cccs3)c2c1-c1ccc2c(c1)OCO2,inactive
8,O=C(Nc1ccc2c(c1)OCCO2)c1ccc(-c2nc3ccccc3[nH]2)cc1,inactive
9,O=C(/C=C/c1ccc2c(c1)OCO2)Nc1cccc([S+](=O)([O-])Nc2ccccc2F)c1,inactive
10,COc1ccc(S(=O)(=O)Nc2ccc(C)c(C)c2)cc1,inactive
11,CC(=O)N1CCCc2cc(S(=O)(=O)Nc3ccc(C)c(C)c3)ccc21,inactive
12,CCN(CC)c1ccc(NC(=O)CN(C)Cc2c(O)ccc3ccccc23)cc1,inactive
13,O=C(O)c1ccc2c(c1)C(=O)N([C@@H](Cc1ccc(O)cc1)C(=O)O)C2=O,inactive
14,CC(=O)NC(C)c1cc(F)c2cccnc2c1O (stereo not given),inactive
15,CC(C)(C)OC(=O)NCCOCCOCCOc1cccc(-n2ncc3c2CCCC3NC(=O)c2ccccn2)c1 (stereo not given),inactive
16,N#Cc1ccccc1OC1=NS(=O)(=O)c2ccccc21,inactive
17,Cc1nc(-c2ccccc2)oc1-c1ccc2ncnc(NCCc3cnc[nH]3)c2c1,inactive
18,Cc1cc(N[S+](=O)([O-])c2ccc(NC(=O)Cc3cccc(Cl)c3Cl)cc2)no1,inactive
19,COc1ccc(-c2ccc(CNc3ccc(N4CCN(C(=O)OC(C)(C)C)CC4)cc3)o2)cc1,inactive
20,O=C(c1cc2sccc2n1Cc1ccccc1)N(CCc1ccc(O)c(O)c1)Cc1ccccc1,inactive

row,Compound,Potency
1,CCOC(=O)C1CCN(C(=O)C(C)(C)NC(=O)Nc2ccc3ccccc3c2)CC1,inactive
2,COc1cc(F)c(S(=O)(=O)N2CCN(S(=O)(=O)c3ccc(NC(C)=O)cc3)CC2)c(F)c1,inactive
3,CN1CCN(Cc2cc(COCc3ccccc3)c3cccnc3c2O)CC1,inactive
4,Cc1cnc(-c2ccccc2C(C)O)nc1NCC1CCN(c2cccnc2)CC1 (stereo not given),inactive
5,O=S(=O)(c1ccc2c(c1)OCCO2)C1CCC(S(=O)(=O)c2c(F)cccc2F)CC1 (stereo not given),inactive
6,Cc1cccc(C)c1-n1c(SCC(=O)Nc2ccc(C(=O)O)cc2)nnc1-c1ccc([S+](=O)([O-])N2CCCC2)cc1,inactive
7,O=C1CCc2cc(S(=O)(=O)Nc3cc(F)cc(Cl)c3)c(F)cc2N1,inactive
8,Cc1cc(C)nc(NC(=S)N2CCN(c3ncnc4ccccc34)CC2)c1,inactive
9,CCOC(=O)C1CCN(C(=O)CNC(=O)Nc2ccccc2Cl)CC1,inactive
10,Cc1cc2c(s1)c1cnn(Cc3ccc(Cl)c(Cl)c3)c(=O)c1n2C,inactive
11,COc1ccc(C2Nc3ccccc3C(=O)N2Cc2ccccc2)cc1COc1c(C)cccc1C (stereo not given),inactive
12,COc1ccc(C(=O)N(Cc2ccccc2)Cc2cccs2)c(O)c1,inactive
13,CCOC(=O)Nc1sc2c(c1C(N)=O)CCCC2,inactive
14,Cn1nnnc1Sc1ncnc2scc(-c3ccc4c(c3)OCO4)c12,inactive
15,Cc1ccc(OCCn2c(CCNC(=O)c3ccccc3[N+](=O)[O-])nc3ccccc32)cc1,inactive
16,Oc1cccc2cc(NCc3ccccc3F)cnc12,inactive
17,CC(C)(C)OC(=O)Cc1nnc(-c2nc3ccccc3[nH]2)s1,inactive
18,C#Cc1nc(Nc2cccc(Cl)c2)nc(NC2CCCC2)n1,inactive
19,O=C(/C=C/c1ccccc1)Nc1cccc(S(=O)(=O)Nc2ccccc2F)c1,inactive
20,COc1cccc(NC(=S)N2CCN(c3ccc(Cl)cc3Cl)CC2)n1,inactive
